This passage reports growth results from PubChem BioAssay (NCI).

This is part of a sample that, as a whole, favours compounds with a hit. Of some 83,000 tested, about 20% had one in any assay.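 Single-dose data. Exposure time 48 hours. Values below 10 considered active.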 Values without a mark were called inactive. The source made the active and inactive calls.

Assay in all cases: NCI-60 one-dose screen, 48 h (100 = growth as untreated, 0 = no growth, -100 = all killed)
One assay has as its system HCT-15 colon. To be noted: 10 µM.
A further assay deals with SNB-75 CNS. Conditions: 10 µM.
For the next assay, the system named is SNB-19 CNS. To be noted: 10 µM.
A further assay has as its system U251 CNS. Conditions: 10 µM.
The test system of another assay is PC-3 prostate. Conditions: 10 µM.
A further assay concerns SK-MEL-5 melanoma. To be noted: 10 µM.
The subject of the next assay is UACC-62 melanoma. To be noted: 10 µM unless noted.
For a further assay, the system named is LOX IMVI melanoma. Conditions: 10 µM.
Another assay deals with SK-MEL-28 melanoma. To be noted: 10 µM.
The subject of the next assay is HT29 colon. To be noted: 10 µM.

For the compound `O=S(=O)(O)CC(O)CN1CCN(CCO)CC1` (centres undefined), the growth with HCT-15 colon is 102%; with SNB-75 CNS, 102%; in the assay with SNB-19 CNS, 115%; in the assay with U251 CNS, 106%; in the assay with PC-3 prostate, 81.1%; in the assay on SK-MEL-5 melanoma, 107%. Also, the growth in the assay on UACC-62 melanoma was 117%; in the assay on LOX IMVI melanoma, 96.8%; with SK-MEL-28 melanoma, 117%.
On to `[O-][N+](=Nc1cccc(Cl)c1)c1cccc(Cl)c1`, for which the growth is 78.1% in the assay with HCT-15 colon; 100% in the assay on SNB-19 CNS; 84.1% in the assay with U251 CNS; 96.4% in the assay with PC-3 prostate; 95.9% in the assay with SK-MEL-5 melanoma; 87.5% with UACC-62 melanoma. In addition, in the assay with LOX IMVI melanoma, the growth is 97.4%.
Regarding `CN(C)C(=O)Oc1cccc([N+](C)(C)C)c1`, the growth in the assay with HT29 colon was 115%; in the assay on SNB-75 CNS it was 85.1%; in the assay with SNB-19 CNS it was 105%; in the assay on U251 CNS it was 97.9%; in the assay with PC-3 prostate, 98.5%; in the assay on SK-MEL-5 melanoma, 94.9%. Moreover, the growth was 104% in the assay on UACC-62 melanoma and 105% with LOX IMVI melanoma.
Turning to `Cc1nc2ccccc2c(C(=O)O)c1O`, the growth is 103% in the assay with HT29 colon; 98.3% in the assay on SNB-75 CNS; 93.1% in the assay with SNB-19 CNS; 103% in the assay on U251 CNS; 104% in the assay on PC-3 prostate; 102% in the assay on SK-MEL-5 melanoma. The growth with UACC-62 melanoma was 93.2%; in the assay with LOX IMVI melanoma, 96.4%; in the assay with SK-MEL-28 melanoma, 122%.
With `Cc1ccccc1C1N=C2Oc3ccccc3C=C2C(=O)N1` (centres undefined), the growth in the assay on HCT-15 colon is 36.8%; with SNB-75 CNS, 21%; in the assay with SNB-19 CNS it was 61.3%; with U251 CNS, 63.8%; in the assay on UACC-62 melanoma it was 35.1%; in the assay with LOX IMVI melanoma it was 57.3%. Besides, the growth in the assay on SK-MEL-28 melanoma was 41.5%.
As for `CNc1nc(NC)c2cn[nH]c2n1`, the growth in the assay with HCT-15 colon was 101%; in the assay on SNB-75 CNS, 91.1%; in the assay with SNB-19 CNS, 106%; in the assay with PC-3 prostate, 91.9%; in the assay on SK-MEL-5 melanoma, 97.8%; in the assay on UACC-62 melanoma it was 102%. Moreover, the figures for the growth with LOX IMVI melanoma and in the assay with SK-MEL-28 melanoma were 98.3% and 115%, respectively.
In the case of `O=c1c2ccccc2c(Br)c(Br)c2ccccc12`, the growth in the assay with HCT-15 colon was 98%; in the assay on SNB-75 CNS it was 119%; with SNB-19 CNS, 101%; with U251 CNS, 91%; in the assay with PC-3 prostate, 95.7%; in the assay on UACC-62 melanoma, 95.6%. The growth in the assay with SK-MEL-28 melanoma is 106%.
In the case of `CCOC(=O)c1[nH]c(C)c(C(C)=O)c1C`, the growth is 103% in the assay with HCT-15 colon; 78.2% with SNB-75 CNS; 94.4% in the assay on SNB-19 CNS; 91.2% in the assay on U251 CNS; 93.4% in the assay with SK-MEL-5 melanoma; 100% with UACC-62 melanoma. For the same compound, the growth in the assay on LOX IMVI melanoma is 82.2%; with SK-MEL-28 melanoma, 97.4%.
Take `c1c(-c2cc(C3CC3)[nH]n2)n[nH]c1C1CC1`: the growth is 103% in the assay with HCT-15 colon; 112% in the assay on SNB-75 CNS; 95.2% in the assay with U251 CNS; 98.1% in the assay on PC-3 prostate; 82.1% in the assay with SK-MEL-5 melanoma; 87.2% with UACC-62 melanoma. In addition, the growth was 77.8% in the assay with LOX IMVI melanoma and 100% with SK-MEL-28 melanoma.
As for `Brc1cnc2ccccc2c1`, the growth was 101% in the assay on HCT-15 colon; 106% with SNB-75 CNS; 95.5% in the assay on SNB-19 CNS; 103% in the assay on U251 CNS; 97% in the assay with PC-3 prostate; 93.4% with UACC-62 melanoma. Also, the growth with LOX IMVI melanoma was 101%; with SK-MEL-28 melanoma, 113%.
On to `COc1cc2c(cc1O)CC[C@@H]1C2CC[C@@]2(C)C1CC[C@@H]2O` (some centres undefined), for which the growth was 22.4% in the assay on HT29 colon; 3.42% (active) with SNB-75 CNS; 28.9% with SNB-19 CNS; 33.5% in the assay with U251 CNS; 19.7% with PC-3 prostate; -22.1% (active) in the assay with SK-MEL-5 melanoma. The growth in the assay with UACC-62 melanoma was 22.2%; in the assay with LOX IMVI melanoma it was 48%.
Turning to `CC(=O)OCC1OC(OC2=C(CC=C(C)C)C(=O)c3ccccc3C2=O)C(OC(C)=O)C(OC(C)=O)C1OC(C)=O` (centres undefined), the growth in the assay on HCT-15 colon was 12.2%; in the assay with SNB-19 CNS, 61.2%; with U251 CNS, 8.23% (active); in the assay with PC-3 prostate, -6.07% (active); in the assay on SK-MEL-5 melanoma it was 4.66% (active); in the assay on UACC-62 melanoma it was -23.8% (active). Besides, the growth in the assay with LOX IMVI melanoma is 6.88% (active); with SK-MEL-28 melanoma it was 30.3%.
In the case of `O=C(Cc1ccccc1)Cc1ccccc1`, the growth was 103% in the assay on HCT-15 colon; 99.5% in the assay on SNB-75 CNS; 101% in the assay with SNB-19 CNS; 96.7% in the assay on U251 CNS; 103% in the assay on PC-3 prostate; 97% in the assay on UACC-62 melanoma. The growth in the assay on LOX IMVI melanoma was 103%; in the assay on SK-MEL-28 melanoma, 108%.
Consider `CN(C)c1nc2c([nH]1)c(=O)n(C)c(=O)n2C`, for which the growth in the assay with HT29 colon was 102%; in the assay on SNB-75 CNS, 102%; in the assay with SNB-19 CNS, 111%; with U251 CNS, 93.4%; with PC-3 prostate, 91.6%; in the assay with SK-MEL-5 melanoma, 101%. Besides, the growth in the assay on UACC-62 melanoma was 105%; with LOX IMVI melanoma, 98.7%.
`COC1=CC(=O)c2nc(Cl)ccc2C1=O`: the growth is 100% in the assay on HCT-15 colon; 48.6% in the assay on SNB-75 CNS; 113% in the assay on SNB-19 CNS; -42.5% (active) in the assay with U251 CNS; 21.7% with PC-3 prostate; 17.4% in the assay on UACC-62 melanoma. Further, the values for the growth in the assay on LOX IMVI melanoma and with SK-MEL-28 melanoma were -95.7% (active) and 111%, respectively.
In the case of `CCOC(=O)Nc1nn[nH]n1`, the growth in the assay on HCT-15 colon is 91.7%; in the assay with SNB-75 CNS, 94.8%; in the assay on SNB-19 CNS, 99.5%; in the assay on U251 CNS, 115%; with PC-3 prostate it was 96.8%; with UACC-62 melanoma, 99.3%. The growth in the assay on LOX IMVI melanoma is 92.9%; in the assay with SK-MEL-28 melanoma, 115%.
In the case of `CC1(C)/C(=C\CO)C2CCC1C2` (centres undefined), the growth in the assay on HCT-15 colon was 105%; in the assay with SNB-75 CNS it was 93.2%; in the assay on SNB-19 CNS it was 106%; with U251 CNS it was 105%; in the assay with PC-3 prostate, 95%; in the assay with UACC-62 melanoma it was 97.3%. For the same compound, the growth in the assay on LOX IMVI melanoma was 107%; with SK-MEL-28 melanoma it was 115%.
On to `CC(=O)/C(Cc1ccccc1)=N/O`, for which the growth in the assay with HT29 colon is 92.9%; in the assay with SNB-75 CNS it was 89.2%; in the assay with SNB-19 CNS, 98.9%; in the assay on U251 CNS, 94.9%; in the assay on PC-3 prostate, 84.9%; in the assay with SK-MEL-5 melanoma, 106%. Also, the growth was 98.1% in the assay with UACC-62 melanoma, 94.2% in the assay with LOX IMVI melanoma and 110% in the assay on SK-MEL-28 melanoma.
